High-throughput results deposited in PubChem by National Center for Advancing Translational Sciences (NCATS).
IMPase Li cell: membrane-permeable IMPase blocker, potentiated with lithium. Potency, µM (series often up to 59.4 µM), inactives show top-dose activity, negative = IMPase inhibition, usual class: inhibitors. AID 1457. hit rate 0.35% among 210,000. CHO-M1 cells, IP1 TR-FRET (IP-One), carbachol + lithium; active = well fitted inhibition curve with a large enough effect; inconclusive = small, poorly fitted or top-dose-only effect; inactive = no such curve, though single readings can be large or run the other way;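 also: IP1 builds up when IMPase is blocked and the TR-FRET signal falls; potency is read from the fitted curve at half-maximal effect; plate controls were basal vehicle for no effect and high inhibitor control for full effect; nearly all actives have a fitted effect of over 50% in size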
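CHO cells stably expressing M1 receptor (2000/well) were cultured 16–30 h, then exposed to compounds with a small lithium addition for 30 min at 37C. IP1 was measured by TR-FRET competition; AC50 from Hill fits.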
PNC assembly inh: perinucleolar compartment assembly inhibition. PC3M PTB-GFP, PNC prevalence imaging, 16 h; stronger effect = lower value. activity change (PNC), negative = inhibition, % at 10 µM. hit rate 3.1% among 140,000. AID 2417;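 active = readout at or below -70, meaning at least 70% loss of cells showing the perinucleolar compartment, a nuclear body marking cancer cells; inconclusive = readout between -30 and a set limit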;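 also: plate controls were DMSO wells for no effect and camptothecin positive control wells for full effect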
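Read-out is percentage of cells bearing a perinucleolar compartment, from automated 20x imaging of fixed, Hoechst-stained PC3M PTB-GFP cells. Cells were seeded 4 h, then exposed 16 h to compound (23 nl of library stock) in duplicate plates.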
ALDH1A1 block: inhibitors of human aldehyde dehydrogenase 1A1 | P00352 | Purified ALDH1A1, NADH fluorescence, propionaldehyde substrate | Potency, µM (highest dose often 75.3 µM), without a hit: at the highest dose activity, negative = inhibition, most hits filed as inhibitors | hit rate 7.3% among 220,000 | AID 1030;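 also: potency is read from the fitted curve at half-maximal effect; plate controls were no enzyme wells and a reference inhibitor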
HPGD block: blocks human HPGD enzyme activity | P15428 | purified HPGD, NADH fluorescence kinetic, PGE2 substrate | Potency, µM, for the others: top-dose activity change, negative = inhibition, usual class: inhibitors | hit rate 4.3% among 150,000 | AID 894; also: potency is read from the fitted curve at half-maximal effect
Target sequence (P15428 whole entry, looked up): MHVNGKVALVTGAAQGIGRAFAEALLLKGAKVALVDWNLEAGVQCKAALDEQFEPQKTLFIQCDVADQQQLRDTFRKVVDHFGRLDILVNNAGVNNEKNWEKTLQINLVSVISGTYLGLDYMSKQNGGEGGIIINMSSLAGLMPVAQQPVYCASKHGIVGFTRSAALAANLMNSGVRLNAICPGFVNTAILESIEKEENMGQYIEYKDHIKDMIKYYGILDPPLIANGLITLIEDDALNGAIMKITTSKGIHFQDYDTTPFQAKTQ
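20 nM HPGD preincubated 15 min at room temperature with compound in 50 mM Tris-HCl pH 8, 0.01% Tween 20. Started with 1 mM NAD+ and 30 uM prostaglandin E2; NADH fluorescence (360/450 nm) read 5 times over 30-s intervals, last minus first.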
IMPase cell inh: IMPase inhibition in cells | P97697 | CHO-M1 cells, IP1 accumulation, HTRF TR-FRET ratio | inhibition (IP1 accumulation), % at 46.1 µM | 120,000 tested, under 10 active | AID 901; active = well fitted curve in the direction sought with a large enough effect in the signal ratio, not every such curve was filed as active; inconclusive = small, poorly fitted or top-dose-only effect, or a change in a side signal; inactive = no such curve, though single readings can be large or run the other way; the % refers to the signal ratio;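 also: cells stimulated with carbachol in lithium chloride buffer; plate controls were DMSO basal wells for no effect and reference inhibitor wells for full effect; higher means more IMPase inhibition seen as more IP1 and lower FRET ratio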
Target sequence (P97697 whole entry, looked up): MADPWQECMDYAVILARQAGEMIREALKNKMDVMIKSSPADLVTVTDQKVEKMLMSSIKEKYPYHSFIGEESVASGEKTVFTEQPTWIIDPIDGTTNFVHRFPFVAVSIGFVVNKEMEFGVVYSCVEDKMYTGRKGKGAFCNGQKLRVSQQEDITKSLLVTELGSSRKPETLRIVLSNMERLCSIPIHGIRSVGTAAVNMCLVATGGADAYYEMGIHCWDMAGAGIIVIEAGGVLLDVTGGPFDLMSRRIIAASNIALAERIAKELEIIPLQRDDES
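Carbachol-driven Gq signalling in CHO-M1 cells (2000/well) generates IP1. Compounds that block IMPase raise IP1 and so reduce the FRET signal from Eu-anti-IP1 and d2-IP1 after a 10 min room-temperature lysis.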
* marks the source's active call; other numbers are inactive results; ? = inconclusive; . = no result shown; [ ] = remark or other dose. This is a sample that favours compounds with a hit; in the whole collection about 11% have one here. Unless noted, calls follow the shape of the dose curve; as a rule, active = well fitted inhibition curve with a large enough effect (not every such curve was filed as active); inconclusive = small, poorly fitted or top-dose-only effect, or another doubt; inactive = no such curve, though single readings can be large or run the other way. Unless noted, % is scaled to controls: 0 for no effect and ±100 for the full control effect.

SMILES	IMPase Li cell	PNC assembly inh	ALDH1A1 block	HPGD block	IMPase cell inh
CN1/C(=C\C=N\O)C(C)(C)c2ccccc21	-14.6%	.	-5.5%	.	.
CS(=O)(=O)N(CC(=O)NCc1ccccc1)C1CCCCC1	-4.4%	?	4.5%	-7.2%	4.3
COc1cccc(-c2nc(NCC3CCCO3)c3ccccc3n2)c1O (centres undefined)	14.1µM*	27.6	-16.4%	-9.8%	2.2
Cc1ccc(C(=O)OCC(=O)NC2CCCCC2)s1	0.0%	.	5.8%	.	.
O=C1c2ccccc2S(=O)(=O)N1CC1CC(c2ccccc2)=NO1 (centres undefined)	-6.0%[38.3 µM]	-16.5	?	-15.5%	?
O=C(CN(Cc1ccco1)C(=O)CNS(=O)(=O)c1ccccc1)NCc1ccccc1	11.7%[38.3 µM]	?	14.1µM*	-19.3%	-2.4
Cc1ccc(C(=O)N/N=C2\CCSC2)cc1[N+](=O)[O-]	-2.0%	24.3	12.6µM*	-6.5%	.
COCCCNC(=O)c1ccc2c(=O)n(CC3CCCO3)c(=S)[nH]c2c1 (centres undefined)	-5.8%[38.3 µM]	71.6	?	-15.8%	4.3
Clc1ccccc1Cn1nnc2c(NCC3CC3)ncnc21	6.1%[38.3 µM]	32.5	?	-22.1%	9.5
O=S(=O)([O-])CCC[n+]1c(/C=C\Nc2ccccc2)oc2ccc(-c3ccccc3)cc21	-0.5%	.	-8.3%	.	.
Cn1c(=O)c2c(ncn2CC2OCCO2)n(C)c1=O	3.0%	.	2.7%	-10.2%	.
Cc1nn(-c2ccccc2)c(OC(=O)c2ccccc2)c1S(=O)(=O)c1ccccc1	.	.	.	.	-4.2
Cc1cccc(/C=C(\C(=O)C(=O)O)c2ccc3ccccc3n2)c1	11.0%	.	7.94µM*	.	.
O=C1CC(c2ccco2)Cc2nc(N3CCc4ccccc4C3)ncc21 (centres undefined)	10.3%[38.3 µM]	-18.7	12.6µM*	?	1.1
Cc1cc(C)nc(SCC(=O)Nc2ncc(Cc3ccc(Cl)c(Cl)c3)s2)n1	6.2%	-113.4*	-13.1%	-4.7%	.
CCc1nnc(SCc2ccc(CSc3nnc(CC)n3N)cc2)n1N	16.6%[38.3 µM]	28.2	-1.0%	-6.1%	1.6
CCc1ccc(C(=O)c2ccccc2C(=O)O)s1	-8.9%[38.3 µM]	63.0	4.3%	0.4%	7.5
CCN(CC)C(=O)c1sc(NC(=O)c2cccc([N+](=O)[O-])c2)c(C#N)c1C	1.2%	21.5	-11.0%	7.08µM*	.
c1ccc(-c2nnc(CSc3nncs3)o2)cc1	19.4%[38.3 µM]	?	-8.0%	25.1µM*	5.7
Cc1cc(C)n2c(SCC(=O)Nc3ccc(F)cc3)nnc2n1	.	.	14.1µM*	.	.
COc1ccc(-c2noc(CSc3nnc(Cc4ccccc4)n3-c3cccc(C)c3)n2)cc1OC	52.3%[38.3 µM]	?	12.6µM*	-13.7%	12.0
CC(=O)NC1C(=O)N(CCc2ccccc2)c2ccc(Br)cc21 (centres undefined)	5.8%[38.3 µM]	25.2	?	-15.3%	2.0
Cc1ccc2c(N)c(C(=O)N(c3ccccc3)c3ccccc3)sc2n1	10.2%	?	?	-14.7%	.
COc1ccc(Cl)cc1NC(=O)N1CCN(C2CCCCC2)CC1	31.3%[38.3 µM]	-88.2*	-2.2%	-6.1%	1.7
CCCn1nc(C(=O)OCC(=O)Nc2ncc(Cl)c(C)c2Cl)c2ccccc2c1=O	-1.4%	-112.6*	?	-1.7%	5.7
SMILES	IMPase Li cell	PNC assembly inh	ALDH1A1 block	HPGD block	IMPase cell inh
C/C(Cn1cnc([N+](=O)[O-])n1)=N\NC(=O)c1ccc(O)cc1O	1.5%	.	?	.	.
O=c1[nH][nH]c(=S)c(=O)[nH]1	3.2%	.	?	3.98µM*	.
CCOc1ccc(C(=S)NC2CCCCC2)cc1	20.5%[38.3 µM]	-14.4	8.91µM*	14.1µM*	5.5
O=C(CN(Cc1cccs1)C(=O)CNS(=O)(=O)c1ccccc1)NCc1ccco1	2.8%[38.3 µM]	?	20µM*	-4.7%	7.3
O=C1C2CC(O)CN2C(=O)N1c1ccccc1 (centres undefined)	-1.2%	.	-0.8%	.	.
O=c1ccn([C@@H]2O[C@H](COP(=O)(O)O)[C@@H](O)[C@H]2O)c(=O)[nH]1	-3.6%	.	-4.7%	.	.
CCN(C(=O)COC(=O)c1ccc(Br)o1)C1CCCCC1	0.1%	.	-3.0%	.	.
CCOc1ccc(-c2nnn(CC(=O)NCc3ccco3)n2)cc1OCC	2.0%	-100.0*	-0.6%	-7.9%	-13.5
COC(=O)c1c(NC(=O)/C=C/C(=O)O)sc(C)c1-c1ccc(C(C)C)cc1	1.2%	.	7.94µM*	.	.
C/C(=N\NC(=O)c1ccc(CN(C)S(=O)(=O)c2ccc(C)cc2)cc1)c1ccc(OC(F)F)cc1	.	5.4	25.1µM*	.	1.0
O=C(Cc1cccs1)N1CCCC(c2nc3c(nnn3Cc3ccc(F)cc3)c(=O)[nH]2)C1 (centres undefined)	0.5%[38.3 µM]	32.1	0.8%	28.2µM*	-6.6
Cc1ccc(S(=O)(=O)c2ccc(Cl)cc2)cc1S(=O)(=O)N1CCN(C)CC1	19.2%[38.3 µM]	7.9	-9.4%	-9.7%	6.5
Cc1ccc(S(=O)(=O)NNC(=O)C(=O)NNS(=O)(=O)c2ccc(C)cc2)cc1	-2.9%	.	-5.8%	.	.
CCOC(=O)/C(C#N)=C1/C=CN(C)C=N1	-14.9%[38.3 µM]	7.0	14.1µM*	25.1µM*	2.0
[O-]/C(=C(\C(=S)Nc1cccc2ccccc12)[n+]1ccccc1)c1cccs1	9.3%	.	?	.	.
CC(C)Cn1cnc2c(Sc3c([N+](=O)[O-])ncn3C)nc(N)nc21	2.5%	.	-0.8%[13.5 µM]	0.5%	.
Cc1ccc(S(=O)(=O)c2ccc(Cl)cc2)cc1S(=O)(=O)NC(C)C(=O)O (centres undefined)	-3.4%	-90.0*	13.6%	1.2%	.
COc1cc(C2C3=C(CCCC3=O)Nc3[nH]n(-c4ccccc4)c(=O)c32)ccc1OC(C)=O (centres undefined)	10.0%	.	?	.	.
Cn1cc(-c2ccccc2C(N)=O)c(=O)c2ccccc21	-7.3%	.	-2.4%	.	.
CCN(CC)C(=O)c1sc(NC(=O)c2ccc3c(c2)OCO3)c(C#N)c1C	16.5%[38.3 µM]	?	?	6.31µM*	-4.6
CCc1ccc2[nH]c(=O)c(C(c3nnnn3CC3CCCO3)N3CCCc4ccccc43)cc2c1 (centres undefined)	20.9%[38.3 µM]	?	7.94µM*	-22.9%	-2.4
Cc1ccc(-c2nn3nnnc3c3ccccc23)cc1C	-2.0%[38.3 µM]	28.7	7.08µM*	-13.4%	4.3
O=C(COc1ccc(Cl)cc1)NCC(=O)N/N=C/c1cccs1	-3.0%	.	?	.	.
CC(=O)c1sc(-c2ccccc2)cc1N	.	.	-7.8%	.	.
CCCCCCCC/C=C\CCCCCCCC(N)=O	1.1%	.	4.5%	-7.7%	-2.3
CC(C)N1CC=C2C(C#N)=C(N)C(C#N)(C#N)[C@H](c3ccoc3)[C@H]2C1	13.1%[38.3 µM]	115.3	?	?	5.6
Cc1cc2c(nc1C)CCCN2C[C@H](C)O/N=C\[C@@H](C)[C@H](OCc1ccccc1)C(C)C	.	.	-13.9%[13.5 µM]	.	.
CCN(CC)S(=O)(=O)c1cccc(C(=O)N/N=C/c2ccc(O)c(O)c2O)c1	25.2%	12.2	8.91µM*	25.1µM*	.
CC(=O)Nc1ccccc1C(=O)C(=O)NCCc1ccccc1	3.3%	.	4.1%	.	.
C=CCn1c(N)cc(=O)nc1SCC(=O)Nc1ccc(C)cc1	1.4%	.	6.8%	.	.
